In the library only some 11% were active in any assay of this set; here they are far more common.
Pf growth 96h: P. falciparum growth inhibition at 96 hour, primary screen for plastid delayed-death inhibitors; P. falciparum luciferase reporter growth, 96 h; Potency, µM (top dose mostly 28.7 µM), actives largely listed as inhibitors; 6.9% of 320,000 active
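Luminescence readout: decreased luciferase signal marks inhibited growth of reporter-expressing P. falciparum in infected red cells (2% hematocrit, 0.05% parasitemia final), exposed to compound two generations (96 h, 37 C, 5% CO2).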
Sm TGR block: inhibitors of Schistosoma mansoni thioredoxin glutathione reductase; Q962Y6; purified TGR, DTNB reduction, TNB absorbance 405 nm; Potency, µM (titrated, usually from 114 µM), actives largely listed as inhibitors; 3% of 360,000 active; AID 485364; further: nearly all actives have a fitted effect of over 60% in size
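First, TGR (20 nM dispensed) and NADPH were mixed with compound. Second, a 15 min room-temperature incubation followed. Third, further NADPH and then DTNB were added to start the reaction. Finally, TNB absorbance was monitored kinetically.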
NS1 inh: blocks influenza NS1 protein function. Potency, µM (titrated, usually from 46.1 µM). 0.4% of 270,000 active; calls by dose curve; further: actives are rising curves; nearly all actives have a fitted effect of over 50% in size
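In this qHTS, NS1 from influenza A is expressed in budding yeast, where it slows growth. Cells are switched from glucose to 2% galactose medium (pH 6.0, -URA), treated with compound, and growth recovery is read at OD600.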
Pf growth 48h: P. falciparum growth inhibition at 48 hours (one generation); P. falciparum luciferase growth in erythrocytes, 48 h; 5.9% of 310,000 active; AID 504832; Potency, µM (highest dose often 28.7 µM), hits mostly inhibitors
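Luciferase-expressing parasites in RBCs, 2% Hct / 0.1% parasitemia final; RPMI 1640 + 0.5% Albumax; 37 C, 5% CO2, one generation; luminescence read-out, lower signal = inhibition.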
AMA1 RON2 block: inhibitors of Plasmodium falciparum AMA1-RON2 interaction. Potency, µM (top dose mostly 58.2 µM), usual class: inhibitors. 0.2% of 360,000 active. AlphaScreen AMA1-biotinylated RON2 peptide binding; further: nearly all actives have a fitted effect of over 45% in size
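AMA1 (3D7) with his tag at 25 nM final met compounds first, then biotinylated RON2 peptide at 25 nM; detection used donor plus acceptor beads, 10 µg/mL apiece, read by AlphaScreen after 30 min at room temperature.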
A number is an active result; – = inactive; ? = inconclusive; · = not tested or not shown; ! = not confirmed by another sample. Unless noted, the call rests on the fitted dose curve; in most records, active means well fitted curve in the direction sought with a large enough effect; inconclusive means small, poorly fitted or top-dose-only effect, or another doubt; inactive means no such curve, though single readings can be large; an effect the other way counts as inactive or inconclusive.

SMILES	Pf growth 96h	Sm TGR block	NS1 inh	Pf growth 48h	AMA1 RON2 block
CCCN1CCCc2cc(CN(CCCN3CCOCC3)C(=O)Nc3ccc(CC)cc3)ccc21	·	–	·	·	·
CCOC(=O)c1c(C(=O)OCC)c(C)n(Cc2cc(OC)c(OC)c(OC)c2)c1C	12µM	–	–	?	–
O=C(CSc1nc(-c2ccccc2)cc(C(F)(F)F)n1)c1cccc([N+](=O)[O-])c1	?	–	–	–	–
CCC(C)c1ccc(C2C3=C(Nc4nc(N)[nH]c(=O)c42)c2ccccc2C3=O)cc1 (centres undefined)	?	–	–	–	–
O=C1CC(N2CCC(Cc3ccccc3)CC2)C(=O)N1CCc1ccccc1 (centres undefined)	–	11µM	–	·	–
O=C(O)/C=C/C(=O)Nc1ccccc1-c1ccccc1	–	10µM	–	–	–
Cc1ccc(C(=O)Nc2cccc(C(=O)N/N=C/c3ccccc3F)c2)cc1	?	–	–	–	–
CC(C)(C)c1ccc(C(=O)NCc2cccnc2)cc1	–	–	–	–	–
COc1ccc(CCNC(=O)CN2C(=O)COc3ccc(S(=O)(=O)N4CCCC4)cc32)c(OC)c1	9.3µM	–	–	–	–
O=C(NC1CC1)c1ccc2c(c1)N(Cc1ccccc1)CCS2	12µM	–	–	–	–
O=C(Nc1cccnc1)c1cc(-c2cccc(Br)c2)nc2ccccc12	–	–	–	3.7µM	–
COc1ccc(NC(=O)c2ccc(Br)o2)cc1	–	–	–	–	–
COc1ccc(F)c(CN2CCCC(CNS(=O)(=O)c3cccc4cccnc34)C2)c1 (centres undefined)	–	–	–	?	–
O=C(CCNS(=O)(=O)c1ccc(Br)cc1)N1CCN(c2ccccc2O)CC1	?	–	·	10µM	–
COc1ccc([N+](=O)[O-])cc1NC(=O)CCS(=O)(=O)c1ccc(Br)cc1	–	?	–	–	–
COc1ccc(/C(O)=C2\C(=O)C(=O)N(c3cc(C)on3)C2c2ccc(OC)c(OC)c2)cc1OC (centres undefined)	?	–	–	–	–
Cc1cc2ncn(C(=O)N3CCCCCC3)c2cc1C	7.4µM	?	–	–	–
O=S(=O)(c1ccccc1OC(F)(F)F)N1CCN(c2ccnc3cc(Cl)ccc23)CC1	2.33µM	–	–	9.28µM	–
COCCN1C(=O)C(=O)/C(=C(/O)c2ccc(OCC(C)C)cc2)C1c1cccnc1 (centres undefined)	·	·	–	·	·
CCOC(=O)c1oc2ccc3c(c2c1C)C(=O)CC1(CCN(C(=O)OCC)CC1)O3	–	–	–	2.6µM	–
CCOC(=O)c1c(N)sc2c1CCN(Cc1ccccc1)C2	0.95µM	·	·	3.8µM	·
Cc1cccc(N2CCN(C(=S)Nc3ccc4nc(N5CCN(C)CC5)cc(C)c4c3)CC2C)c1 (centres undefined)	9.3µM	–	–	?	–
Cc1sc2ccccc2c1CC1=NCCN1	8.5µM!	–	–	?	–
O=C(Cn1c(NCCCO)nc2ccccc21)c1ccc(Cl)cc1	–	–	–	?	–
O=C(O)CN1C(=O)/C(=C/c2ccc(N3CCCCC3)o2)SC1=S	–	2.82µM	?	–	–
SMILES	Pf growth 96h	Sm TGR block	NS1 inh	Pf growth 48h	AMA1 RON2 block
Cc1ccccc1Sc1ccc([N+](=O)[O-])cn1	·	·	·	·	–
Cc1ccc(Cl)cc1N1CCN(S(=O)(=O)c2cn(C)c(C)n2)CC1	·	–	·	·	·
COc1ccc(CNC(=S)Nc2ccccc2Cl)cc1	–	40µM	–	–	–
C#CCOCCOCCOCCNc1nc(N2CCN(C(=O)CCCCCCCCCCNC(=O)[C@@H](CCC(=O)O)n3cc(CCCCCN)nn3)CC2)nc(N2CCN(C(=O)CCCCCCCCCCNC(=O)[C@H](CO)n3cc(CCCCCN)nn3)CC2)n1	5.9µM	?	·	2.1µM	–
CC(=O)Nc1ccc(NC(=O)CSc2nnc(NC(=O)C3CC(=O)N(c4ccc(F)cc4)C3)s2)cc1 (centres undefined)	?	–	–	–	–
COc1ccc(C2/C=C\CN(CC(C)(C)C)CC(=O)N2Cc2ccc(F)cc2)cc1 (centres undefined)	?	32µM	–	?	–
O=C(CN(CC1CCCO1)S(=O)(=O)c1ccc(S(=O)(=O)NCC2CCCO2)cc1)Nc1ccccc1 (centres undefined)	–	–	–	–	–
C=CCNc1nc(Nc2ccc([N+](=O)[O-])cc2)nc(OC)n1	–	–	·	?	–
COc1ccc(C(=O)c2c[nH]c(C(=O)NCCCn3ccnc3)c2)cc1	?	–	·	?	–
COc1ccc(CCC(=O)N/N=C\c2cccs2)cc1	–	–	·	9.3µM	–
